From PubChem BioAssay (EPA / NIEHS)
Inconclusive results are not listed. Activity calls are given as the source filed them. Rule for the calls, unless noted: active = hit-call score of the fitted dose curve at least 0.9, where 1 is the maximum; inactive = score below 0.9.

Legend:
[1] = CCTE_Shafer_MEA_dev_network_spike_duration_std: CCTE's Neural Network Formation Assay for Standard Deviation of Network Spike Duration, Shafer Lab (AID 2284052);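 note: area under curve of spike duration SD across recording days 5 to 12; hits are decreases in network spike duration SD versus DMSO vehicle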
Method in brief: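 Rat cortical cultures, 1.5 x 10^5 cells/well, exposed continuously from plating to DIV 12 with media/compound renewal at DIV 5, 9. Spontaneous activity recorded DIV 5/7/9/12, AxIS adaptive spike detector; AUC across days; negative direction vs DMSO.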

[2] = CCTE_Shafer_MEA_dev_per_network_spike_spike_number_mean: CCTE's Neural Network Formation Assay for Mean Number of Spikes in a Network Spike, Shafer Lab (AID 2284053);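 for AC50: fitted as decrease in spikes per network spike relative to DMSO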
Method in brief: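 Rat cortical primary cultures on 48-well MEA; compound from day 0, re-dosed with full media change DIV 5, 9. Recorded DIV 5, 7, 9, 12; spikes in 0.05 s window at network-spike peak ÷ total network spikes; AUC; loss vs DMSO.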

[3] = CCTE_Shafer_MEA_dev_per_network_spike_spike_percent: CCTE's Neural Network Formation Assay for Percent of Spikes in a Network Spike, Shafer Lab (AID 2284054)
Method in brief: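 Metric: fraction of spikes falling in a 0.05 s window at network-spike peaks. Recordings were made on days 5, 7, 9 and 12 and collapsed by trapezoidal AUC. Cultures were rat cortical neurons on MEA plates, dosed continuously from plating, re-dosed at media changes.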

[4] = CCTE_Shafer_MEA_dev_LDH: CCTE's Lactate Dehydrogenase Assay for Cytotoxicity in the Neural Network Formation Assay, Shafer Lab (AID 2284068; active = hit-call score of the fitted dose curve at least 0.9, where 1 is the maximum;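 note: exposure for twelve days from plating with re-dosing on DIV 5 and 9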)
Method in brief: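 Rat cortical primary neurons, MEA culture; dosing day 0–12, full medium plus compound exchange DIV 5, 9. Read-out: LDH enzyme activity, spectrophotometric. DMSO = negative control/baseline; signal loss → cytotoxicity.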

[5] = CCTE_Shafer_MEA_dev_AB: CCTE's Alamar Blue Assay for Cytotoxicity in the Neural Network Formation Assay, Shafer Lab (AID 2284083; active = hit-call score of the fitted dose curve at least 0.9, where 1 is the maximum;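 note: resazurin reduction fluorescence as viability of cultured neurons; twelve days of exposure from plating with re-dosing on DIV 5 and 9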)
Method in brief: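 Rat cortical primary cultures, 1.5 x 10^5 cells/well on MEA; continuous compound exposure over 12 days of network development, re-dosed with full medium change DIV 5 and 9. Alamar Blue fluorescence; loss of signal = cytotoxicity vs DMSO baseline.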

[6] = CCTE_Shafer_MEA_dev_mutual_information_norm: CCTE's Neural Network Formation Assay for Mutual Information Normalization, Shafer Lab (AID 2284091);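 for AC50: mutual information between electrodes summarised as area under curve across four recording days; potency is for a decrease in mutual information relative to DMSO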
Method in brief: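 Shared information across electrodes, tracked on days 5, 7, 9 and 12 of network development and collapsed as trapezoidal area under the curve. Rat cortical cultures were treated continuously from plating, with treatment renewed at feeds on DIV 5 and 9; DMSO baseline, negative-direction fit.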

[7] = CCTE_Shafer_MEA_dev_correlation_coefficient_mean: CCTE's Neural Network Formation Assay for Mean Correlation Coefficient, Shafer Lab (AID 2284093);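 for AC50: well mean pairwise spike train correlation integrated as AUC over recording days 5 to 12; potency fitted for loss of correlation relative to DMSO vehicle wells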
Method in brief: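 Rat cortical cultures, 1.5 x 10^5 cells/well, dosed from day 0 for 12 days. Spontaneous spikes recorded DIV 5/7/9/12; electrode-pair correlation coefficients averaged, AUC taken. Fit in loss direction vs DMSO.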

[8] = IUF_NPC1b_proliferation_BrdU_72hr: Leibniz Research Institute for Environmental Medicine (IUF) 72-hour Neural Progenitor Cell Bromodeoxyuridine (BrdU) Proliferation Assay (NPC1b) (AID 2284207)
Method in brief: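 Human fetal cortex-derived (GW 16-19) neural progenitor spheres, 0.25-0.35 mm, one per well in EGF/FGF proliferation medium, exposed to compound for 72 h at 37C, pH 7.2-7.6. BrdU incorporation over the final 16 h read by luminescence ELISA, relative to DMSO.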

[9] = IUF_NPC1a_proliferation_area_72hr: Leibniz Research Institute for Environmental Medicine (IUF) 72-hour Neural Progenitor Cell Proliferation Area Assay (NPC1a) (AID 2284208)
Method in brief: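 hNPC spheres (human fetal cortex, GW 16-19), one per poly-Hema U-bottom well; EGF+FGF medium; dosed day 0, no re-dosing; 72 h, 37C, 5% CO2; phase-contrast sphere area; DMSO = baseline; minus-GF = positive ctrl.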

[10] = IUF_NPC1_viability_72hr: Viability Assessment at 72 hours in the Leibniz Research Institute for Environmental Medicine (IUF) Neural Progenitor Cell Proliferation Assay (NPC1) (AID 2284209)
Method in brief: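 Viability was measured by resazurin-to-resorufin fluorescence (alamar blue) after 72 h of continuous exposure without compound renewal. Each well held one hNPC sphere (gestational week 16-19 fetal cortex, 0.25-0.35 mm) cultured in EGF/FGF proliferation medium at 37C and pH 7.2-7.6.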

[11] = CCTE_Shafer_MEA_acute_LDH: CCTE's Lactate Dehydrogenase Assay for Cytotoxicity in the Neural Acute Assay, Shafer Lab (AID 2284086; active = hit-call score of the fitted dose curve at least 0.9, where 1 is the maximum;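 note: active means LDH release rises above DMSO vehicle level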)
Method in brief: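 LDH released during 40 min compound exposure of primary rat cortical cultures, quantified by absorbance at 490 nm in collected medium. Fitting direction positive versus DMSO vehicle.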

DIO3 (gene 1735) = assay: CCTE_GLTED_hDIO3: CCTE's human Deiodinase 3 (DIO3) Inhibition Assay, Great Lakes Toxicology and Ecology Division (GLTED) Lab (AID 2284055; active = hit-call score of the fitted dose curve at least 0.9, where 1 is the maximum;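 for AC50: potency is for inhibition seen as loss of released iodide signal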)
Method in brief: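 Inhibition is read as reduced iodide release, measured spectrophotometrically by the Sandell-Kolthoff cerium/arsenic reaction. Adenovirus-expressed human DIO3 enzyme is exposed to chemical for 3 h, n=3 plates. Iodinated chemicals, nitrite, iron or thiocyanate may interfere.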

[12] = CCTE_Mundy_HCI_Cortical_Synap_Neur_Matur_NeuriteSpotCountPerNeuriteLength: CCTE's Synaptogenesis and Neurite Maturation Assay in rat cortical cells for Neurite Spot Count per Neurite Length, Mundy Lab (AID 2284210)
Method in brief: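 Synaptophysin spots per unit neurite length, measured by automated imaging of MAP2/synaptophysin/Hoechst-stained neurons. Cultures from rat cortex received chemical at DIV 7 with media change through DIV 12; glial growth arrested by AraC at DIV 5; DMSO baseline.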

[13] = CCTE_Mundy_HCI_Cortical_Synap_Neur_Matur_BPCount: CCTE's Synaptogenesis and Neurite Maturation Assay in rat cortical cells for Branch Point Count, Mundy Lab (AID 2284211)
Method in brief: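 HCI read-out of branch points from MAP2/synaptophysin/Hoechst immunofluorescence; rat cortical cultures, AraC DIV 5, dosing DIV 7, fixed DIV 12; fit in positive direction vs DMSO baseline.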

[14] = CCTE_Mundy_HCI_Cortical_NOG_NeuriteCount: CCTE's Neurite Outgrowth Assay in rat cortical cells for Neurite Count, Mundy Lab (AID 2284212);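 note: cells fixed about two days after chemical exposure began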
Method in brief: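 Rat cortical primary cells; compound added 2 h post-plating, 1/10 dilution of working solution. Anti-betaIII-tubulin/AF488 ICC; ArrayScan neurite count vs DMSO.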

[15] = CCTE_Mundy_HCI_Cortical_NOG_NeuriteLength: CCTE's Neurite Outgrowth Assay in rat cortical cells for Neurite Length, Mundy Lab (AID 2284213)
Method in brief: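 First, rat primary cortical cells were plated and, 2 h later, given test chemical as a 1/10 dilution. Finally, βIII-tubulin immunostaining enabled automated imaging of neurite length.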

[16] = CCTE_Mundy_HCI_Cortical_Synap_Neur_Matur_NeuriteLength: CCTE's Synaptogenesis and Neurite Maturation Assay in rat cortical cells for Neurite Length, Mundy Lab (AID 2284214)
Method in brief: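 Neurite length quantified by automated high-content imaging of MAP2, synaptophysin and Hoechst staining. Rat cortical cells received chemical from DIV 7 to DIV 12 […], glial growth arrested by AraC at DIV 5; DMSO baseline.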

With `O=P(Oc1ccccc1)(Oc1ccccc1)Oc1ccccc1` the outcome [1] was “inactive”, the outcome [2] was “inactive” and the outcome [3] was “inactive”. For the same molecule, the outcome [4] was “inactive”, the outcome [5] was “inactive” and the outcome [6] was “inactive”. For the same molecule, the outcome [7] was “inactive”, the outcome [8] was “inactive” and the outcome [9] was “inactive”. The outcome [10] was “inactive”.
For `O=C(O)C=CC(F)(C(F)(F)F)C(F)(F)F`, the outcome [1] was “inactive”, the outcome [2] was “inactive” and the outcome [3] was “inactive”. For the same molecule, the outcome [6] was “inactive” and the outcome [7] was “inactive”.
In the case of `ClC(Cl)(Cl)c1ccccc1`, the outcome [11] is reported as “inactive”.
For `C=CC(=O)OCC(F)(F)C(F)F`, the outcome [1] was “inactive”, the AC50 [2] was 4.85 µM (active) and the AC50 [3] was 15 µM (active). The AC50 (DIO3 (gene 1735)) was 52.4 µM (active), the AC50 [4] was 8.15 µM (active) and the AC50 [5] was 20.7 µM (active). The AC50 [6] was 5.12 µM (active) and the AC50 [7] was 11.3 µM (active).
In the case of `O=P1(N(CCCl)CCCl)NCCCO1` (stereo not given), the outcome [1] is reported as “inactive”, the outcome [2] is reported as “inactive” and the outcome [3] is reported as “inactive”. The AC50 [4] was 11.6 µM (active), the outcome [6] was “inactive” and the outcome [7] was “inactive”. The outcome [12] was “inactive”, the outcome [13] was “inactive” and the outcome [14] was “inactive”. For the same molecule, the outcome [15] was “inactive” and the outcome [16] was “inactive”.
For `O=C(O)C(F)(F)OC(F)(F)C(F)(F)OC(F)(F)C(=O)O`, the outcome [1] was “inactive”, the outcome [2] was “inactive” and the outcome [3] was “inactive”. The outcome [6] was “inactive” and the outcome [7] was “inactive”.
In the case of `CC(O)C(F)(F)C(F)(F)F` (stereo not given), the outcome [1] is reported as “inactive”, the outcome [2] is reported as “inactive” and the outcome [3] is reported as “inactive”. The outcome [5] was “inactive”, the outcome [6] was “inactive” and the outcome [7] was “inactive”.
In the case of `O=C(O)C1C(C(=O)O)C2(Cl)C(Cl)=C(Cl)C1(Cl)C2(Cl)Cl` (stereo not given), the outcome [1] is reported as “inactive”, the outcome [2] is reported as “inactive” and the outcome [3] is reported as “inactive”. For the same molecule, the outcome [4] was “inactive”, the outcome [6] was “inactive” and the outcome [7] was “inactive”.
In the case of `CCOP(=S)(Oc1ccc([N+](=O)[O-])cc1)c1ccccc1` (stereo not given), the outcome [11] is reported as “inactive”.
In the case of `O=S(=O)(F)C(F)(F)C(F)(F)C(F)(F)C(F)(F)C(F)(F)C(F)(F)C(F)(F)C(F)(F)F`, the AC50 (DIO3 (gene 1735)) is reported as 28.4 µM (active).
For `CCCCC(CC)COC(=O)c1c(Br)c(Br)c(Br)c(Br)c1C(=O)OCC(CC)CCCC` (stereo not given), the outcome [1] was “inactive”, the outcome [2] was “inactive” and the outcome [3] was “inactive”. For the same molecule, the outcome [4] was “inactive”, the AC50 [5] was 0.0248 µM (active) and the outcome [6] was “inactive”. The outcome [7] was “inactive”.
For `O=C(O)C(F)(F)C(F)(F)C(=O)O`, the outcome [1] was “inactive”, the outcome [2] was “inactive” and the outcome [3] was “inactive”. The outcome [4] was “inactive”, the outcome [5] was “inactive” and the outcome [6] was “inactive”. The AC50 [7] was 1.81 µM (active).
With `c1cc2c3c(cccc3c1)CC2` the outcome [1] was “inactive”, the outcome [2] was “inactive” and the outcome [3] was “inactive”. The outcome [5] was “inactive”, the outcome [6] was “inactive” and the outcome [7] was “inactive”.
For `CCOc1ccc(C(C)(C)COCc2cccc(Oc3ccccc3)c2)cc1`, the outcome [1] was “inactive”, the AC50 [2] was 10 µM (active) and the AC50 [3] was 10 µM (active). For the same molecule, the AC50 [4] was 15.2 µM (active), the AC50 [5] was 1.98 µM (active) and the AC50 [6] was 3.09 µM (active). For the same molecule, the AC50 [7] was 10 µM (active), the AC50 [8] was 1.92 µM (active) and the outcome [9] was “inactive”. For the same molecule, the outcome [10] was “inactive”, the AC50 [12] was 23.7 µM (active) and the AC50 [13] was 26.8 µM (active). For the same molecule, the AC50 [14] was 21.9 µM (active), the outcome [15] was “inactive” and the AC50 [16] was 3.81 µM (active).
For `Cc1ccc(N)cc1N`, the outcome [11] was “inactive”.
In the case of `ClC1=C(Cl)C2(Cl)C3C(Cl)C(Cl)CC3C1(Cl)C2(Cl)Cl` (stereo not given), the outcome [1] is reported as “inactive”, the AC50 [2] is reported as 7.75 µM (active) and the AC50 [3] is reported as 7.62 µM (active). The AC50 [4] was 7.62 µM (active), the AC50 [5] was 7.42 µM (active) and the outcome [11] was “inactive”. For the same molecule, the AC50 [6] was 7.75 µM (active) and the AC50 [7] was 7.71 µM (active).
With `O=c1ssc(Cl)c1Cl` the AC50 (DIO3 (gene 1735)) was 3.57 µM (active).
For `[N-]=[N+]=[N-]`, the outcome [11] was “inactive”.
With `COCCOCCO` the outcome [11] was “inactive”.
With `O=C(O)C(F)(F)OC(F)(F)C(F)(F)OC(F)(F)F` the outcome [1] was “inactive”, the outcome [2] was “inactive” and the outcome [3] was “inactive”. The outcome [6] was “inactive” and the AC50 [7] was 3.78 µM (active).
With `CCCCOCCOP(=O)(OCCOCCCC)OCCOCCCC` the outcome [8] was “inactive”, the outcome [9] was “inactive” and the outcome [10] was “inactive”.
For `CC1(C)CN=C(NN=C(/C=C/c2ccc(C(F)(F)F)cc2)/C=C/c2ccc(C(F)(F)F)cc2)NC1`, the outcome (DIO3 (gene 1735)) was “inactive”.
For `OCC(F)(F)OC(F)(F)C(F)(F)OC(F)(F)C(F)(F)OC(F)(F)F`, the outcome [1] was “inactive”, the outcome [2] was “inactive” and the outcome [3] was “inactive”. The outcome [4] was “inactive”, the outcome [5] was “inactive” and the outcome [6] was “inactive”. For the same molecule, the outcome [7] was “inactive”.
In the case of `COP(=O)(CCC(=O)NCO)OC`, the outcome [11] is reported as “inactive”.
With `CCC1(c2ccccc2)C(=O)N=C(O)NC1=O` (stereo not given) the outcome [1] was “inactive”, the outcome [2] was “inactive” and the outcome [3] was “inactive”. For the same molecule, the outcome [4] was “inactive”, the outcome [5] was “inactive” and the outcome [6] was “inactive”. For the same molecule, the outcome [7] was “inactive”, the outcome [12] was “inactive” and the outcome [13] was “inactive”. For the same molecule, the outcome [14] was “inactive”, the outcome [15] was “inactive” and the outcome [16] was “inactive”.
